Drawing on article PMC7862700, “An all-to-all approach to the identification of sequence-specific readers for epigenetic DNA modifications on cytosine”, this text covers binding signal for one sequence.

Holding throughout (assay): DAPPL (digital affinity profiling via proximity ligation, sequencing); 10 mM Tris-HCl pH 7.5, 50 mM NaCl, 1 mM DTT, 4% glycerol, room temperature, 30 min; GST-TFs on glutathione beads, 16-mer random dsDNA library, 0.1% formaldehyde crosslink after washing; high values mean tight binding
One assay concerns the target T1, FEV (Homo sapiens, UniProt Q99581 1-238).
T1 sequence: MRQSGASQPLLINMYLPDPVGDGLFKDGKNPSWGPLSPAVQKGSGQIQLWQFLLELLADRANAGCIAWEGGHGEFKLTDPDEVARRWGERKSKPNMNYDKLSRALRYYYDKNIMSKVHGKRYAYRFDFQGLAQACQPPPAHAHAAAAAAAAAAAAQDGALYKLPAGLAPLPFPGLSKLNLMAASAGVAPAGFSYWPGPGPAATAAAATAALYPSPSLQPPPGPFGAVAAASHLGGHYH
The following applies: protein: recombinant; tags: N-terminal GST; dsDNA, one strand shown. The gist of the method:
(§1)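 A tag-only sample was pooled with DNA-barcoded human transcription factors that had been expressed in yeast as GST fusions and captured on glutathione beads. The pools were incubated for 30 min at room temperature with 200 nmole of a random double-stranded 16-mer DNA library in Tris/NaCl/DTT/glycerol buffer, then washed, crosslinked with 0.1% formaldehyde, proximity-ligated (BsaI/T4 ligase, 1 h, 37 °C), PCR-amplified and sequenced on an Illumina NextSeq500. Binding signal is each hexamer's read frequency for a factor divided by its frequency for the tag-only sample.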

The target of the next assay is ETV5 (Homo sapiens, UniProt P41161 1-510). The following applies: protein: recombinant; tags: N-terminal GST; dsDNA, one strand shown. The method, boiled down:
as §1

The target in the next assay is HSF1 (Homo sapiens, UniProt Q00613 1-529). The note with it: protein: recombinant; tags: N-terminal GST; chain copies: 3; dsDNA, one strand shown. The method, boiled down: as §1
A further assay has as its target T2, SPIC (Homo sapiens, UniProt Q8N5J4 1-248).
T2 sequence: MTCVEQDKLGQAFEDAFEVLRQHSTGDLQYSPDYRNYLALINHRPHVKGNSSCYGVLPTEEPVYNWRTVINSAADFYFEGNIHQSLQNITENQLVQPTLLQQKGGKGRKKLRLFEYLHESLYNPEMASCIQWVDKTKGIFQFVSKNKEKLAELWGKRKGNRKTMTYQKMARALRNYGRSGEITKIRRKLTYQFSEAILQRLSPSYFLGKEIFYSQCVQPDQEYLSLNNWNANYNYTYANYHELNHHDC
The note with it: protein: recombinant; tags: N-terminal GST; dsDNA, one strand shown. The gist of the method:
as §1

For a further assay, the target named is ELF4 (Homo sapiens, UniProt Q99607 1-663). The note with it: protein: recombinant; tags: N-terminal GST; dsDNA, one strand shown. The method, boiled down: as §1
The next assay has as its target T3, ELK4 (Homo sapiens, UniProt P28324-2 1-405).
T3 sequence: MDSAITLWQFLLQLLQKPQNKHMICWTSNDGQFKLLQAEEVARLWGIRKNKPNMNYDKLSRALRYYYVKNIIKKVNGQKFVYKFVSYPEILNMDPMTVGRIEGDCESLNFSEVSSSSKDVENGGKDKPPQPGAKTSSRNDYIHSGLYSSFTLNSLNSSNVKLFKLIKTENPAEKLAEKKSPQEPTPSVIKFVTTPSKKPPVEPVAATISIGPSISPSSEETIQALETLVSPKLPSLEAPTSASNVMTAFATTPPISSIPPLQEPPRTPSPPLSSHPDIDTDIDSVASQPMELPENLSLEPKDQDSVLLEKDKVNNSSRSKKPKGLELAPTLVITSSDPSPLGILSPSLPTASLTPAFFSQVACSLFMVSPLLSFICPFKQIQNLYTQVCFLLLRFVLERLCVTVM
The note with it: protein: recombinant; tags: N-terminal GST; dsDNA, one strand shown. The gist of the method:
as §1

For another assay, the target named is T4, ETV2 (Homo sapiens, UniProt O00321 1-342).
T4 sequence: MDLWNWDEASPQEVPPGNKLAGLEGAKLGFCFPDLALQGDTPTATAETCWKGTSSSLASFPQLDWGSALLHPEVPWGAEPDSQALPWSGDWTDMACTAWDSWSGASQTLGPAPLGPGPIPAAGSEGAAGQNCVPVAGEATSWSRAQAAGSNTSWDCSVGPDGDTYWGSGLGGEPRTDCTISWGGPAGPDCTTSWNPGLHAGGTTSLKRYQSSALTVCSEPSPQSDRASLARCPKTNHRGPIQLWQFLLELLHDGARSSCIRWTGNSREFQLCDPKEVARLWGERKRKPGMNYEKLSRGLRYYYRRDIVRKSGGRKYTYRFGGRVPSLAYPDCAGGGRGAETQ
The following applies: protein: recombinant; tags: N-terminal GST; dsDNA, one strand shown. The gist of the method: as §1

A further assay deals with T5, ELF3 (Homo sapiens, UniProt P78545 1-371).
T5 sequence: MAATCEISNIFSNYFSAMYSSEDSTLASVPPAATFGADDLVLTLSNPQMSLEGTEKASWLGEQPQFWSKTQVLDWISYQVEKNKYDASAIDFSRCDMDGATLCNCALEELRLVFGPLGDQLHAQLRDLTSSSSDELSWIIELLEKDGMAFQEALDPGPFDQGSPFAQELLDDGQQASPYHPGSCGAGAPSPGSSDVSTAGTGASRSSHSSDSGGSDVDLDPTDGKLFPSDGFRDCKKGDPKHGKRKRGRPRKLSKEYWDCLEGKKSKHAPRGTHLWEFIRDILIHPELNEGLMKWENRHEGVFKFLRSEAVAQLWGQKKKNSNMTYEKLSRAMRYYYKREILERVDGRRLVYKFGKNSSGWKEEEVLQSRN
The note with it: protein: recombinant; tags: N-terminal GST; dsDNA, one strand shown. The method, boiled down: as §1

In the next assay the target is CRX (Homo sapiens, UniProt O43186 1-299). The note with it: protein: recombinant; tags: N-terminal GST; dsDNA, one strand shown. The gist of the method: as §1
The next assay concerns the target ETV1 (Homo sapiens, UniProt P50549 1-477). The note with it: protein: recombinant; tags: N-terminal GST; dsDNA, one strand shown. The gist of the method: as §1
A further assay addresses T6, ERF (Homo sapiens, UniProt P50548 1-548).
T6 sequence: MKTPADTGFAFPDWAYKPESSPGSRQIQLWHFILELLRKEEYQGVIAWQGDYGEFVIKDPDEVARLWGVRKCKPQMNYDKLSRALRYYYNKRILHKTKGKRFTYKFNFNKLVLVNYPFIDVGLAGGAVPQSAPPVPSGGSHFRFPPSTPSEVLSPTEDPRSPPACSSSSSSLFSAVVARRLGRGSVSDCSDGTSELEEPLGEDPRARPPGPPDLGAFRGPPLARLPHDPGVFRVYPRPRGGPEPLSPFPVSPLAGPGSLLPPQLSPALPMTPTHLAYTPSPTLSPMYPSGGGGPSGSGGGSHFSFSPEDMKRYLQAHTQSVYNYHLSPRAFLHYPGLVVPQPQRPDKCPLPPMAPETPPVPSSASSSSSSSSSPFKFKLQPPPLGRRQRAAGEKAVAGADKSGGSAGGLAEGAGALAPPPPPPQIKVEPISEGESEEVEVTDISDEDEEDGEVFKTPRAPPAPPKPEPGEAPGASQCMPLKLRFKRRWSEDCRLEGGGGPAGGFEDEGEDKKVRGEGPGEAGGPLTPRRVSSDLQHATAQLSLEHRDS
The note with it: protein: recombinant; tags: N-terminal GST; dsDNA, one strand shown. The gist of the method:
as §1

The next assay deals with T7, ETV3L (Homo sapiens, UniProt Q6ZN32 1-361).
T7 sequence: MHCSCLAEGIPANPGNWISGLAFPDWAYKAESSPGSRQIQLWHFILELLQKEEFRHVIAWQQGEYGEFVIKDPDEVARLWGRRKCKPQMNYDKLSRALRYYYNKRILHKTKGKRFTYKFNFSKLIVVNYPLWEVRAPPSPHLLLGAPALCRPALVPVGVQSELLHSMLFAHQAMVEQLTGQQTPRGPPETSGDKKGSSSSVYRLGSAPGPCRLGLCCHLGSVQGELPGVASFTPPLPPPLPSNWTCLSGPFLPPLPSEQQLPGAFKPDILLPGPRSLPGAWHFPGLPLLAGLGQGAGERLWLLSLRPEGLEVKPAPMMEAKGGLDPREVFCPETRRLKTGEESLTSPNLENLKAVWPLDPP
The note with it: protein: recombinant; tags: N-terminal GST; dsDNA, one strand shown. The gist of the method:
as §1

The target of the next assay is T8, ETS2 (Homo sapiens, UniProt P15036 1-469).
T8 sequence: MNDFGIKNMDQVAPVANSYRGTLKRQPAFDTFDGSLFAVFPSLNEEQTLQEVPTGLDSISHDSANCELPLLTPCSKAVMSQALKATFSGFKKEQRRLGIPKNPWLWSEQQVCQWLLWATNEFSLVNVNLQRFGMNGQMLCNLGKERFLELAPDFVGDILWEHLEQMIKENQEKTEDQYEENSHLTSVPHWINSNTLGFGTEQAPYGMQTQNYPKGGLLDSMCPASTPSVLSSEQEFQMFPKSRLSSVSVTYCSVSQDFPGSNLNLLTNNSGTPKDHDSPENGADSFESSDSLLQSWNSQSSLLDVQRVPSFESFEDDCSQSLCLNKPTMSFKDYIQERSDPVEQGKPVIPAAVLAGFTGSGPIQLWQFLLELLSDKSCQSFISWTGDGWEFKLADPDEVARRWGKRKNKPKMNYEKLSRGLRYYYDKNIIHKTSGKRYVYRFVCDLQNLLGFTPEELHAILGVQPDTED
The following applies: protein: recombinant; tags: N-terminal GST; dsDNA, one strand shown. The method, boiled down: as §1

Another assay concerns the target T9, SPDEF (Homo sapiens, UniProt O95238 1-335).
T9 sequence: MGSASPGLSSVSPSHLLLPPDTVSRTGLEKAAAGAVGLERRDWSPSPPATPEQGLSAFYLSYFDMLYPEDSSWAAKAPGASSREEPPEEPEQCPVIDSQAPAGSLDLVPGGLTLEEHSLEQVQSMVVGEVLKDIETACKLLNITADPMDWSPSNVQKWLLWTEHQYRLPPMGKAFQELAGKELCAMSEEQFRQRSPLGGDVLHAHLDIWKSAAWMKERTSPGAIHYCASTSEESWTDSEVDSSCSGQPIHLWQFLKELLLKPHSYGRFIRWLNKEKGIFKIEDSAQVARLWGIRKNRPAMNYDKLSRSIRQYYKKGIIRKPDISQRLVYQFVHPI
The note with it: protein: recombinant; tags: N-terminal GST; dsDNA, one strand shown. The method, boiled down: as §1

The target of another assay is T10, ETV7 (Homo sapiens, UniProt Q9Y603 1-341).
T10 sequence: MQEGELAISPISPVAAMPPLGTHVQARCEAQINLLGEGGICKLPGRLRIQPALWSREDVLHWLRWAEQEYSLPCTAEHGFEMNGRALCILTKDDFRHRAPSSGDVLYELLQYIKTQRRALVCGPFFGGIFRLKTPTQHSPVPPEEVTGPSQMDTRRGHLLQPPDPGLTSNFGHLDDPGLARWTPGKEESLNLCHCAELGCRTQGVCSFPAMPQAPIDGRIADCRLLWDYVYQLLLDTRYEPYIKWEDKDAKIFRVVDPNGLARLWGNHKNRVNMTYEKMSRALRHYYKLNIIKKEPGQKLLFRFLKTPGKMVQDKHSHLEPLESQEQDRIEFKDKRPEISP
The following applies: protein: recombinant; tags: N-terminal GST; dsDNA, one strand shown. The method, boiled down:
as §1

In the next assay the target is T11, ELF5 (Homo sapiens, UniProt Q9UKW6-2 1-255).
T11 sequence: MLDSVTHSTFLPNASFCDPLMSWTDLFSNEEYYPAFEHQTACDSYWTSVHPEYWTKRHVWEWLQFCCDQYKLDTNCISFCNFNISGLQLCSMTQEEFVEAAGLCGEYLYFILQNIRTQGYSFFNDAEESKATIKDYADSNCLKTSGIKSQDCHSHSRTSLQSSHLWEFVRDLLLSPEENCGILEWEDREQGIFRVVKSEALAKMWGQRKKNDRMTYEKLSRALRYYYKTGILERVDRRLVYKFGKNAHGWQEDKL
The following applies: protein: recombinant; tags: N-terminal GST; dsDNA, one strand shown. The method, boiled down:
as §1

In a further assay the target is T12, ETV3 (Homo sapiens, UniProt P41162-2 1-143).
T12 sequence: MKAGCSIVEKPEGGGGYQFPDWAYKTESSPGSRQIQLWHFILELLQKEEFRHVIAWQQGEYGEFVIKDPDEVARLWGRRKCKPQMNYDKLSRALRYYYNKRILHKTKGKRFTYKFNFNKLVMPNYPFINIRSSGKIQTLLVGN
The following applies: protein: recombinant; tags: N-terminal GST; dsDNA, one strand shown. The method, boiled down:
as §1

For a further assay, the target named is ETV6 (Homo sapiens, UniProt P41212 1-452). The note with it: protein: recombinant; tags: N-terminal GST; dsDNA, one strand shown. The method, boiled down: as §1
ETV6, sequence (P41212 whole entry): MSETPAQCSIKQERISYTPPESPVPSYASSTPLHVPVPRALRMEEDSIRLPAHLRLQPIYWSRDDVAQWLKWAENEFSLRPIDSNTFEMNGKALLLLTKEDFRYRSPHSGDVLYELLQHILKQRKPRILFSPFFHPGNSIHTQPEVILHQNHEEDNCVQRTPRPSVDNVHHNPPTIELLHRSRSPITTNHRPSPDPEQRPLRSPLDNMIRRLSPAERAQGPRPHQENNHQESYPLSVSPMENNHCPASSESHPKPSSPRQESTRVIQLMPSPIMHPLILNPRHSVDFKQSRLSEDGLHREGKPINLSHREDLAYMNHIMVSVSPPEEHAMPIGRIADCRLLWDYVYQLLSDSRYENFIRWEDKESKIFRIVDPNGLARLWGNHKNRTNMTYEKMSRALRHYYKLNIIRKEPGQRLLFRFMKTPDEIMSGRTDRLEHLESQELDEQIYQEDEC

ETV1, sequence (P50549 whole entry): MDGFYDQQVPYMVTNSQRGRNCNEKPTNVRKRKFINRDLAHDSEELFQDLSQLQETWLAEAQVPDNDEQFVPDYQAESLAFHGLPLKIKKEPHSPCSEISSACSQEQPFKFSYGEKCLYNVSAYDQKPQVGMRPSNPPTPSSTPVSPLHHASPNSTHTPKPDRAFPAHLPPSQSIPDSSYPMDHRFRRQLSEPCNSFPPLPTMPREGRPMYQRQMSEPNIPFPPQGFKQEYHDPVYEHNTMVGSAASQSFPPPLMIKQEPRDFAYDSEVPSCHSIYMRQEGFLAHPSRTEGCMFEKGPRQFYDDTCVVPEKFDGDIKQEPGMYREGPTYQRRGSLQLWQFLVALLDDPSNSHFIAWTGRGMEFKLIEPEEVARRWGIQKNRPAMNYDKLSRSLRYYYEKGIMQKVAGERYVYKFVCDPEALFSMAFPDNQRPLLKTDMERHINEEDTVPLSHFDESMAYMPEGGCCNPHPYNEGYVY
ETV5, sequence (P41161 whole entry): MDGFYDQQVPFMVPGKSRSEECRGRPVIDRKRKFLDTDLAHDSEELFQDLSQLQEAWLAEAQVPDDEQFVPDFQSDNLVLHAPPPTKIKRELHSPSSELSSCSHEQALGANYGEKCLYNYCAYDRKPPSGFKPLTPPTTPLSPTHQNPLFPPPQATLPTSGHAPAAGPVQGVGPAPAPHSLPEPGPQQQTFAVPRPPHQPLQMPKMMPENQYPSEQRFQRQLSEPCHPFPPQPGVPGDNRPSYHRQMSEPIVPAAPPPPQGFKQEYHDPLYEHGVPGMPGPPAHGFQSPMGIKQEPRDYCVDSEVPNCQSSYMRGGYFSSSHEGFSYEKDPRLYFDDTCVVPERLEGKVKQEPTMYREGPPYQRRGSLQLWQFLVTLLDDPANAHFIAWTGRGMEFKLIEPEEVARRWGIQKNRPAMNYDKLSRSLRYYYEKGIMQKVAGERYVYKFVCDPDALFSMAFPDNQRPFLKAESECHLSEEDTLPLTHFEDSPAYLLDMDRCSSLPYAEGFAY
ELF4, sequence (Q99607 whole entry): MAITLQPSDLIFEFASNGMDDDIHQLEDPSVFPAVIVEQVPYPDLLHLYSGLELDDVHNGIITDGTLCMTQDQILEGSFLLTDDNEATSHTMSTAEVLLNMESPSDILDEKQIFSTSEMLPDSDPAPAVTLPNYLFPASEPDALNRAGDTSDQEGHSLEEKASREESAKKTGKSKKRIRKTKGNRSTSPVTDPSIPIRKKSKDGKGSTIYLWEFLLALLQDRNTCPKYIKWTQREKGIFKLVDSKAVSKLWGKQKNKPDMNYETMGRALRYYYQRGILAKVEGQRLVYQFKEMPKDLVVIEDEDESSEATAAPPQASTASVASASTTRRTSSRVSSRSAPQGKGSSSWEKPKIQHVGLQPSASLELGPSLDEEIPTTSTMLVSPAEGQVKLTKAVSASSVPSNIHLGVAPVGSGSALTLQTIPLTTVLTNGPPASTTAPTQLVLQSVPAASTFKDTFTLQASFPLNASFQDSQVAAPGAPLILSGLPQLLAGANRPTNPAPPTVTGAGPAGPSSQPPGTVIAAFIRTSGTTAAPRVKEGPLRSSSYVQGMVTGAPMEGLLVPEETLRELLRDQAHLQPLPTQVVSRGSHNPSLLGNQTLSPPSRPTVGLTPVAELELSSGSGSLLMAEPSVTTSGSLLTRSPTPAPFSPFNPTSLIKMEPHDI
HSF1, sequence (Q00613 whole entry): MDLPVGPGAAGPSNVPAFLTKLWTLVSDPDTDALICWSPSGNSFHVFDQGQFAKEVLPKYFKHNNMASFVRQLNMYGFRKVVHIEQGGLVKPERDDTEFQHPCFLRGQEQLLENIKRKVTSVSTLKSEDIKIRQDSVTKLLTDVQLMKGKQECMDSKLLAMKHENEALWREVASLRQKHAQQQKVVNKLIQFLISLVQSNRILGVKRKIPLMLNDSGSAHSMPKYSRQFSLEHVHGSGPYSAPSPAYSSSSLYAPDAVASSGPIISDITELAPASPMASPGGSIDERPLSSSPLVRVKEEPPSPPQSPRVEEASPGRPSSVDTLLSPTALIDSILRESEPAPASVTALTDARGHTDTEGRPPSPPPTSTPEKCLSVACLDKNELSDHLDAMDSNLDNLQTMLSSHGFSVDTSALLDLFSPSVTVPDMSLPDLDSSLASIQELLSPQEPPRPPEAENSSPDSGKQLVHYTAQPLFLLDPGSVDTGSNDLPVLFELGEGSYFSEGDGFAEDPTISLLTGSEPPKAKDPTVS
CRX, sequence (O43186 whole entry): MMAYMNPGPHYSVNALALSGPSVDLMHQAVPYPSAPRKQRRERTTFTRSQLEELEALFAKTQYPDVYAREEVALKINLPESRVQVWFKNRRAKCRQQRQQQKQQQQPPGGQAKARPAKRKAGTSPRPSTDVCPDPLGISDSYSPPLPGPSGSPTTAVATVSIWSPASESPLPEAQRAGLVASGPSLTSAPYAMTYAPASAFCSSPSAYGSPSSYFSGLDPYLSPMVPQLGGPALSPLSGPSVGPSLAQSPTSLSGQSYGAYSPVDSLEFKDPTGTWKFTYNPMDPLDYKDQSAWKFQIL

TCTTCC: the binding signal is 2.55 fold enrichment (6-mer frequency, TF over GST control) with FEV; 2.85 fold enrichment (6-mer frequency, TF over GST control) with ETV5; 1.69 fold enrichment (6-mer frequency, TF over GST control) with HSF1; 2.31 fold enrichment (6-mer frequency, TF over GST control) with SPIC; 2.35 fold enrichment (6-mer frequency, TF over GST control) with ELF4; 2.38 fold enrichment (6-mer frequency, TF over GST control) in the assay with ELK4. Besides, the binding signal with ETV2 is 2.61 fold enrichment (6-mer frequency, TF over GST control); with ELF3, 2.33 fold enrichment (6-mer frequency, TF over GST control); with CRX, 1.34 fold enrichment (6-mer frequency, TF over GST control); with ETV1 it was 2.62 fold enrichment (6-mer frequency, TF over GST control); with ERF, 2.26 fold enrichment (6-mer frequency, TF over GST control); with ETV3L, 2.66 fold enrichment (6-mer frequency, TF over GST control). Besides, the binding signal with ETS2 is 2.8 fold enrichment (6-mer frequency, TF over GST control); with SPDEF, 2.45 fold enrichment (6-mer frequency, TF over GST control); with ETV7, 2.35 fold enrichment (6-mer frequency, TF over GST control); in the assay with ELF5, 4.14 fold enrichment (6-mer frequency, TF over GST control); with ETV3, 2.74 fold enrichment (6-mer frequency, TF over GST control); with ETV6 it was 2.8 fold enrichment (6-mer frequency, TF over GST control).
